Data: ChEMBL document CHEMBL3988442, “University of Dundee, Small-Polar-MMV Screening Library” (2021)
Out of some 48,000 compounds screened, about 13,000 (27%) showed an effect of 50% or more. This is one part of the list.

These compounds were tested on Wolbachia pipientis (assay: Anti-Wolbachia Cell-Based Screen). Conditions: 5 µM.
Format: functional
Parameters: scale not given: in the data most compounds retested in dose-response had high values
In the case of `COC(=O)c1cccc(S(=O)(=O)NC(=O)c2cccc(OC)c2OC)c1`, the “Percent Effect” value is reported as 4.901%.
With `Cc1cccc(CNC[C@H]2Cn3ccnc3CO2)n1` the “Percent Effect” value was -11.54%.
With `CCc1nc(NC(=O)NCCc2cccc(C)n2)nn1C` the “Percent Effect” value was -4.482%.
With `O=C(O)c1cc2c(nc1-c1ccncc1)CCN(Cc1ccoc1)CC2` the “Percent Effect” value was -1.034%.
`Cc1noc(C2CCC3(CCN(C(=O)c4ccn(C)n4)CC3)O2)n1` (stereo unspecified) was tested, and the “Percent Effect” value was 89.59%.
For `CSCC(=O)Nc1nccn1Cc1ccc(Br)cc1`, the “Percent Effect” value was -2.171%.
In the case of `CC(C)CN1CCN(C)C2(CCN(c3nccs3)CC2)C1=O.O=C(O)C(F)(F)F`, the “Percent Effect” value is reported as -15.41%.
With `Cn1ccc(C(=O)N2CCCN(CCCc3ccccc3)CC2)cc1=O` the “Percent Effect” value was 5.22%.
`COc1cccc(N2CCC(N3C[C@@H](NC(C)=O)[C@H](C(C)C)C3)CC2)c1` was tested, and the “Percent Effect” value was 4.736%.
For `CC(NS(=O)(=O)CCCC#N)c1cccc(-n2cccn2)c1` (stereo unspecified), the “Percent Effect” value was -70.87%.
`CCc1nsc(N2CCn3c(nnc3C(F)(F)F)C2)n1` was tested, and the “Percent Effect” value was 3.315%.
`Cc1nn(-c2ccccc2)cc1C(=O)N1CCCC1c1cnn(C)c1` (stereo unspecified) was tested, and the “Percent Effect” value was 105.2%.
`Cc1ccc(CN2CC(C(=O)N3CCCC3)C3(CCOCC3)C2)s1.O=C(O)C(F)(F)F` (stereo unspecified) was tested, and the “Percent Effect” value was -16.58%.
`COCCNC(=O)[C@@H]1CC[C@@H]2[C@@H](CCN2Cc2cnn(C)c2)O1` was tested, and the “Percent Effect” value was -9.722%.
`CCOCCCNC(=O)C1(C)CCC(=O)N1c1cc(OC)ccc1OC` (stereo unspecified) was tested, and the “Percent Effect” value was 128.4%.
In the case of `CC1(C)CC(=O)N(CC(=O)Nc2ccon2)c2ccccc21`, the “Percent Effect” value is reported as 100.4%.
In the case of `CS(=O)(=O)CCN(Cc1cccc(O)c1)C1CCC(O)CC1` (stereo unspecified), the “Percent Effect” value is reported as -5.154%.
With `N#Cc1ccc(CN2CCC(c3ccnn3CCO)CC2)cc1` the “Percent Effect” value was -5.885%.
With `CC(C)N1C[C@@H]2OCC(=O)N(Cc3ccccc3)[C@@H]2C1` the “Percent Effect” value was 4.027%.
`O=C1CCNc2ncc(-c3ccc(Cl)cc3)cc2CN1C1CC1` was tested, and the “Percent Effect” value was 113.7%.
In the case of `CC(C)(C)OC(=O)N[C@H]1CCN(c2cncc(Br)c2)C1`, the “Percent Effect” value is reported as 4.915%.
`Cc1ncc(S(C)(=O)=O)c(C2CCCNC2)n1` (stereo unspecified) was tested, and the “Percent Effect” value was 6.84%.
`Cn1nc2c(cc1=O)CN(c1nc3ccccc3s1)CC2` was tested, and the “Percent Effect” value was 9.519%.
For `Cc1c[nH]c(CN2CCCn3nc(CNS(C)(=O)=O)cc3C2)n1`, the “Percent Effect” value was -1.605%.
`COc1ccc(NC(=O)c2nc3ccccc3n(C)c2=O)c(OC)c1` was tested, and the “Percent Effect” value was 115.5%.
For `O=c1c2cccc(F)c2ncn1CCN1CCOCC1`, the “Percent Effect” value was 0.8234%.
With `CN1CC2(CCN(C(=O)c3coc4c3C(=O)CCC4)C2)OC1=O` (stereo unspecified) the “Percent Effect” value was -2.236%.
In the case of `COCCOC[C@]1(CNCc2ccc(OC)cc2)C[C@@H](O)[C@@H](O)C1.Cl`, the “Percent Effect” value is reported as 6.755%.
In the case of `COCCN1CCN(CCS(=O)(=O)c2cccc(OC)c2)CC1`, the “Percent Effect” value is reported as 2.005%.
With `CCn1cc(CN2CCCN(C(=O)c3cccn3C)CC2)cn1` the “Percent Effect” value was 145.7%.
For `c1cnn(CC2CCCN2c2ncnc3c2CCC3)c1` (stereo unspecified), the “Percent Effect” value was -39.95%.
`CC(C)CN1C(=O)c2ccc(C(=O)NCCc3c[nH]cn3)cc2C1=O` was tested, and the “Percent Effect” value was 4.031%.
In the case of `CNC(=O)CN1CCOCC2(CCCN(Cc3ccoc3)C2)C1` (stereo unspecified), the “Percent Effect” value is reported as 84.78%.
For `CO[C@H]1CN(C(=O)c2nc(-c3ccccc3)[nH]c2C)CC[C@H]1N`, the “Percent Effect” value was 99.21%.
`CCCC(=O)NC(C)(C)Cc1ccccc1OC` was tested, and the “Percent Effect” value was 8.655%.
For `CNc1cc(C)nc(N2C[C@H](NC(=O)C3CCOCC3)[C@@H](C3CC3)C2)n1`, the “Percent Effect” value was -20.28%.
With `CCN(C)C[C@@H]1CN(S(=O)(=O)c2ccc(OC)cc2)C[C@@H]1CO` the “Percent Effect” value was 9.662%.
In the case of `COCC(=O)N1CCCC1c1nccnc1Nc1nc(C)cs1` (stereo unspecified), the “Percent Effect” value is reported as 111.3%.
`CC(C)Cn1cncc1CNC(=O)c1cccc(CC2CCNCC2)c1` was tested, and the “Percent Effect” value was 4.276%.
For `O=C(CCN1CCc2[nH]nc(C(F)(F)F)c2C1)Nc1ccccc1`, the “Percent Effect” value was -5.362%.
With `CN(Cc1ccc(CCC(C)(C)O)cc1)Cc1cccc(O)c1` the “Percent Effect” value was -7.089%.
`C1CCC(CN2Cc3nnn(CC4CC4)c3C(COCC3CC3)C2)C1.O=C(O)C(F)(F)F` (stereo unspecified) was tested, and the “Percent Effect” value was 107.6%.
For `N#Cc1ccnc(N2CCC(NCCN3CCCC3)CC2)c1`, the “Percent Effect” value was 4.204%.
In the case of `CCCN(CC)C(=O)c1nc2c(n1C)CCN(Cc1ccccc1)C2`, the “Percent Effect” value is reported as -8.908%.
With `Cc1ccc(NC(=O)N2CCC(NC(=O)c3ccc(C)o3)CC2)cc1` the “Percent Effect” value was -6.266%.
For `CN(C)[C@H]1CCCCN(C(=O)CCc2csc(N)n2)C1`, the “Percent Effect” value was -1.322%.
With `CCOC(=O)CCCNc1nc(C(C)(C)C)nc2c1cnn2C` the “Percent Effect” value was 0.3135%.
In the case of `Cc1ccc([C@@H]2CN(S(=O)(=O)c3cccs3)C[C@H]2N(C)C)cc1`, the “Percent Effect” value is reported as -8.469%.
In the case of `COCC(=O)N[C@H](C)c1onc(-c2ccc(Cl)cc2)c1C(=O)O`, the “Percent Effect” value is reported as -3.63%.
In the case of `Cc1cc(CN(Cc2ccccc2)CC(O)c2cccs2)on1` (stereo unspecified), the “Percent Effect” value is reported as -11.7%.
For `COc1ccc(-n2ncc(C(=O)NCC3COC(C)(C)O3)c2N)cc1` (stereo unspecified), the “Percent Effect” value was -3.479%.
With `Cc1cccc(CN2CC3(CCN(C(=O)C4CC4)CC3)OCC2=O)n1` the “Percent Effect” value was 113.2%.
For `CCN1CC[C@]2(CN(C(=O)[C@H]3CCCO3)C[C@H]2c2ccccc2)C1=O`, the “Percent Effect” value was -5.714%.
With `CN(C)C(=O)C1CN(Cc2ccc(C#N)cc2F)c2ccccc2O1` (stereo unspecified) the “Percent Effect” value was -1.206%.
`CCn1cnnc1C1CCN(C(=O)c2ccccc2OC)CC1` was tested, and the “Percent Effect” value was -6.439%.
`CC(C)N(CCSc1ncnc2[nH]ncc12)C(C)C` was tested, and the “Percent Effect” value was -23.68%.
For `CN1[C@H]2CC[C@@H]1CN(C(=O)c1sccc1S(N)(=O)=O)CC2`, the “Percent Effect” value was -9.156%.
With `CCc1noc(CS(=O)(=O)Cc2ccccc2Cl)n1` the “Percent Effect” value was -7.562%.
With `Cc1cccc(CN2CCC(NS(C)(=O)=O)CC2)n1` the “Percent Effect” value was -9.608%.
`CNC(=O)[C@H]1C[C@@H]2CN(S(=O)(=O)c3ccc(C)cc3)C[C@@H]2N1C.O=C(O)C(F)(F)F` was tested, and the “Percent Effect” value was -6.65%.
In the case of `CN(Cc1ccsc1)C(=O)c1nc(N2CCCC2)ncc1Cl`, the “Percent Effect” value is reported as -53.64%.
With `C[C@@H]1CN(C(=O)c2ccccc2F)C[C@]12CCN(CCN(C)C)C2=O` the “Percent Effect” value was 90.27%.
In the case of `CCOC(=O)CNC(=O)N1CCCC(CNC(=O)c2ccco2)C1` (stereo unspecified), the “Percent Effect” value is reported as -9.65%.
`Cc1n[nH]c(-c2ccc(NC(=O)C(C)N3CCN(C)CC3)cc2)n1` (stereo unspecified) was tested, and the “Percent Effect” value was 0.753%.
For `O=C(O)CSc1nnc(-c2ccco2)n1-c1ccccc1C(F)(F)F`, the “Percent Effect” value was -16%.
For `O=C(NCC(O)CN1CCc2ccccc2C1)Nc1cccnc1` (stereo unspecified), the “Percent Effect” value was 1.395%.
`COCCN1CCC2(CC1)CC(Nc1ccc(C)nn1)CO2.O=C(O)C(F)(F)F` (stereo unspecified) was tested, and the “Percent Effect” value was -23.59%.
In the case of `CC(C)CS(=O)(=O)Nc1ccc2c(c1)OCC(C)(C)C(=O)N2C`, the “Percent Effect” value is reported as 141.6%.
`CC(=O)NC1CC(C)(C)Cc2c1cnn2-c1cccc(F)c1` (stereo unspecified) was tested, and the “Percent Effect” value was 27.72%.
With `O=S(=O)(c1cccs1)N1Cc2nc(COCC3CC3)oc2C1` the “Percent Effect” value was 96.89%.
For `COC(=O)N1CC[C@@]2(O)CCCC[C@H]2[C@@H]1c1ccc2c(c1)OCO2`, the “Percent Effect” value was 122.6%.
In the case of `Cc1cc2c(C)cc(O)cc2c(=O)o1`, the “Percent Effect” value is reported as -3.203%.
With `CCNc1ccnc(N2Cc3cnc(CC(C)C)nc3C2)n1` the “Percent Effect” value was 8.628%.
For `COc1ccccc1OCC(=O)Nc1ncccc1Cl`, the “Percent Effect” value was -0.249%.
`Cc1cnn(CCNCc2nnc(-c3occc3C)o2)c1` was tested, and the “Percent Effect” value was 122.9%.
With `COc1ccc(F)c(-c2cc(NCCO)nc(N)n2)c1` the “Percent Effect” value was -1.904%.
